# According to PubChem BioAssay (NCATS):
# Inconclusive results are not listed. Calls of active or inactive are those of the source. The call rests on the fitted dose curve; in most records, active means well fitted cell-killing curve with a large enough effect; inconclusive means small, poorly fitted or top-dose-only effect, or effect the other way; inactive means flat fitted curve, though single readings scatter. Where a SMILES comes first, the peptide text is derived from it.
# Test system: C33A
# Assay: Primary qHTS to identify gynecologic anti-cancer compounds using libraries of approved drugs and bioactive compounds (AID 1345084); further: nearly all actives have a fitted effect of over 55% in size
# Conditions: Gynecologic cancer cell panel viability, ATPlite luminescence, 48 h; series mostly up to 57.5 µM; activity change, negative = cytotoxicity: at the top concentration
# Procedure, shortened: (§1)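 ATP-based viability (ATPlite), 1,000 cells/well, 16 h pre-incubation, 48 h compound at 37 C, 5% CO2, 15 min RT before read.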
# On the % scale 0 is the no-effect control and ±100 the full control effect.
row,Structure (SMILES),"activity change, negative = cytotoxicity"
1,O=S(=O)(NC1CCNCC1)c1cc(S(=O)(=O)c2ccccc2)ccc1C(F)(F)F,11.8% (inactive)
2,CC1CCC2(C(=O)OC3OC(CO)C(O)C(O)C3O)CCC3(C)C(=CCC4C5(C)CC(O)C(O)C(C)(C(=O)O)C5CCC43C)C2C1(C)O (configuration not stated),-0.74% [at 25.3 µM] (inactive)
3,Cc1nnc(C(C)C)n1C1CC2CCC(C1)N2CC[C@H](NC(=O)C1CCC(F)(F)CC1)c1ccccc1 (some centres not stated),-3.38% (inactive)
4,Cc1nn(C)c2c1C(c1ccc(C(F)(F)F)cc1)C(C#N)=C(N)O2 (configuration not stated),4.41% (inactive)
5,CC(=O)[C@@H]1CC[C@]2(C(=O)O)CC[C@]3(C)C(CCC4[C@@]5(C)CC[C@H](O)C(C)(C)C5CC[C@]43C)C12 (some centres not stated),-5.04% [at 25.3 µM] (inactive)
6,COc1cc(/C=C/C(=O)OC(C)(C)C(OC2OC(CO)C(O)C(O)C2O)C(=O)OCc2ccc(OC3OC(CO)C(O)C(O)C3O)cc2)ccc1O (configuration not stated),0.152% [at 25.3 µM] (inactive)
7,Cc1cn2c(N)c(Cl)cc(C(=O)NCC3CCN(CC(C)C)CC3)c2n1,-12.4% (inactive)
8,OC[C@H]1O[C@@H](Oc2cc(O)cc(/C=C/c3ccc(O)cc3)c2)[C@H](O)[C@@H](O)[C@@H]1O,-19.6% (inactive)
9,CC(C)=CCC[C@](C)(O[C@@H]1O[C@H](CO[C@@H]2OC[C@@H](O)[C@H](O)[C@H]2O)[C@@H](O)[C@H](O)[C@H]1O)[C@H]1CC[C@]2(C)[C@@H]1[C@H](O)C[C@@H]1[C@@]3(C)CC[C@H](O[C@@H]4O[C@H](CO)[C@@H](O)[C@H](O)[C@H]4O[C@@H]4O[C@H](CO)[C@@H](O)[C@H](O)[C@H]4O)C(C)(C)[C@@H]3CC[C@]12C,7.04% [at 25.3 µM] (inactive)
10,COc1ccc2c(c1)OC[C@]1(O)c3cc4c(cc3O[C@H]21)OCO4,13.4% [at 38.5 µM] (inactive)
11,COC1=CC(=O)O[C@@H](/C=C/c2ccccc2)[C@@H]1O,13.6% (inactive)
12,CCOC(=O)N1CCC(NCCNC(=O)c2ccccc2C)CC1,-0.421% (inactive)
13,C=C[C@@]1(C)CC(=O)C2[C@](C)(O1)[C@@H](OC(C)=O)[C@@H](O)[C@H]1C(C)(C)CCC[C@]21C (some centres not stated),11.6% [at 11.6 µM] (inactive)
14,O=C1N(CC2CCCCN2)CCN1c1ccccc1 (configuration not stated),-3.84% (inactive)
15,COc1cc(C(C)=O)ccc1O[C@@H]1O[C@H](CO[C@@H]2O[C@@H](C)[C@H](O)[C@@H](O)[C@H]2O)[C@@H](O)[C@H](O)[C@H]1O,1.48% [at 25.3 µM] (inactive)
16,COC(=O)[C@@]1(O)C=CC[C@@H]2[C@@]3(C)C[C@@H](c4ccoc4)OC(=O)[C@H]3CC[C@]21C,1.92% [at 38.5 µM] (inactive)
17,COc1ccc(C(=O)O[C@H]2CC(C)=CC[C@@]3(C)[C@@H](OC(C)=O)C[C@@](O)(C(C)C)[C@H]23)cc1,-4.25% [at 25.3 µM] (inactive)
18,CC1(C)CC(=O)N(CCCCN2CCN(c3ncccn3)CC2)C(=O)C1,5.27% (inactive)
19,C=C1CC[C@H]2[C@@](C)(CCC(O)[C@@]2(C)CO)[C@@H]1C/C=C(/C(=O)O)C(O)CO (some centres not stated),24.1% [at 38.5 µM] (inactive)
20,COc1cc(/C=C/C(=O)OC2CC(C)=C(C(=O)O)/C2=C/CO[C@@H]2O[C@H](CO)[C@@H](O)[C@H](O)[C@H]2O)ccc1O (some centres not stated),17.2% [at 25.3 µM] (inactive)
21,CC(=O)OCC1=C[C@H](O)[C@@H]2C(C(=O)O)=CO[C@@H](O[C@@H]3O[C@H](CO)[C@@H](O)[C@H](O)[C@H]3O)[C@H]12,10.6% [at 25.3 µM] (inactive)
22,C=CC(C)(C)O[C@@H]1O[C@H](CO[C@@H]2OC[C@](O)(CO)[C@H]2O)[C@@H](O)[C@H](O)[C@H]1O,2.26% [at 38.5 µM] (inactive)
23,COC(=O)[C@@H]1C2CC3c4[nH]c5ccccc5c4CCN3CC2CC[C@@H]1O (some centres not stated),18.3% (inactive)
24,FC(F)(F)c1cc(C(F)(F)F)c2ccc3nc(-c4nnco4)cn3c2n1,4.63% (inactive)
25,COC(=O)C1=COC(OC2OC(CO)C(O)C(O)C2O)C2C1CC(OC(=O)C(O)CC(=O)O)C2C (configuration not stated),4.19% [at 25.3 µM] (inactive)

# Test system: CAOV3
# Assay: as above
# Conditions: Gynecologic cancer cell panel viability, ATPlite luminescence, 48 h; series mostly up to 57.5 µM; activity change, negative = cytotoxicity: at the top concentration
# Procedure, shortened: as §1
Structure (SMILES),"activity change, negative = cytotoxicity",Potency
Nc1nc(CC(=O)Nc2ccc(CCNCC(O)c3ccccc3)cc2)cs1 (configuration not stated),19.4% (inactive),
CC1NC(=O)CNC(=O)C(C(C)C)NC(=O)C2CCCN2C(=O)C(C(C)C)NC(=O)C(Cc2c[nH]c3ccccc23)NC1=O (configuration not stated) (cyclo(GAWVPV); configuration not given here),0.943% [at 25.3 µM] (inactive),
CC(C)(C)c1cc(CN2CCN(CC(O)c3ccc(Cl)cc3)CC2)cc(C(C)(C)C)c1O (configuration not stated),6.81% (inactive),
CC[C@@H](c1ccc(F)c(F)c1)n1c(C(=O)OC)c(-c2ccno2)[nH]c1=S,23.3% (inactive),
O=C(O)C[C@H]1CCC(=O)[C@@H]1C/C=C\CCOC1OC(CO)C(O)C(O)C1O (some centres not stated),22.4% [at 38.5 µM] (inactive),
N#Cc1ccc2[nH]c(O)c(-c3ccc(CN4CCOCC4)cn3)c2c1,-1.74% (inactive),
C=Cc1cc(O)cc2nc(-c3ccc(O)c(F)c3)oc12,-10.9% (inactive),
COc1ccc(C(OC2OC(CO)C(O)C(O)C2O)C(C)O)cc1 (configuration not stated),5.77% [at 38.5 µM] (inactive),
CC1CCC2(C(=O)OC3OC(COC4OC(CO)C(O)C(O)C4O)C(O)C(O)C3O)CCC3(C)C(=CCC4C5(C)CCC(O)C(C)(C(=O)O)C5CCC43C)C2C1(C)O (configuration not stated),16.9% [at 11.6 µM] (inactive),
Cc1cc(N2CCCCC2)nc2ccccc12,3.54% (inactive),
Cc1cc(Nc2ncc(Cl)c(Nc3ccccc3S(=O)(=O)C(C)C)n2)c(OC(C)C)cc1C1CCNCC1,-11.4% (inactive),
CCn1c2ccccc2c2cc(CNC)ccc21,,inactive
O=S(=O)(NC1CCNCC1)c1cc(S(=O)(=O)c2ccccc2)ccc1C(F)(F)F,30.5% (inactive),
CC1CCC2(C(=O)OC3OC(CO)C(O)C(O)C3O)CCC3(C)C(=CCC4C5(C)CC(O)C(O)C(C)(C(=O)O)C5CCC43C)C2C1(C)O (configuration not stated),-14.9% [at 25.3 µM] (inactive),
Cc1nnc(C(C)C)n1C1CC2CCC(C1)N2CC[C@H](NC(=O)C1CCC(F)(F)CC1)c1ccccc1 (some centres not stated),-4.78% (inactive),
Cc1nn(C)c2c1C(c1ccc(C(F)(F)F)cc1)C(C#N)=C(N)O2 (configuration not stated),1% (inactive),
CC(=O)[C@@H]1CC[C@]2(C(=O)O)CC[C@]3(C)C(CCC4[C@@]5(C)CC[C@H](O)C(C)(C)C5CC[C@]43C)C12 (some centres not stated),-10.4% [at 25.3 µM] (inactive),
COc1cc(/C=C/C(=O)OC(C)(C)C(OC2OC(CO)C(O)C(O)C2O)C(=O)OCc2ccc(OC3OC(CO)C(O)C(O)C3O)cc2)ccc1O (configuration not stated),3.78% [at 25.3 µM] (inactive),
Cc1cn2c(N)c(Cl)cc(C(=O)NCC3CCN(CC(C)C)CC3)c2n1,10.2% (inactive),

Structure (SMILES),"activity change, negative = cytotoxicity",Potency
OC[C@H]1O[C@@H](Oc2cc(O)cc(/C=C/c3ccc(O)cc3)c2)[C@H](O)[C@@H](O)[C@@H]1O,-12.6% (inactive),
CC(C)=CCC[C@](C)(O[C@@H]1O[C@H](CO[C@@H]2OC[C@@H](O)[C@H](O)[C@H]2O)[C@@H](O)[C@H](O)[C@H]1O)[C@H]1CC[C@]2(C)[C@@H]1[C@H](O)C[C@@H]1[C@@]3(C)CC[C@H](O[C@@H]4O[C@H](CO)[C@@H](O)[C@H](O)[C@H]4O[C@@H]4O[C@H](CO)[C@@H](O)[C@H](O)[C@H]4O)C(C)(C)[C@@H]3CC[C@]12C,11.8% [at 25.3 µM] (inactive),
COc1ccc2c(c1)OC[C@]1(O)c3cc4c(cc3O[C@H]21)OCO4,-1.28% [at 38.5 µM] (inactive),
COC1=CC(=O)O[C@@H](/C=C/c2ccccc2)[C@@H]1O,7.78% (inactive),
CCOC(=O)N1CCC(NCCNC(=O)c2ccccc2C)CC1,11% (inactive),
C=C[C@@]1(C)CC(=O)C2[C@](C)(O1)[C@@H](OC(C)=O)[C@@H](O)[C@H]1C(C)(C)CCC[C@]21C (some centres not stated),10.9% [at 11.6 µM] (inactive),
O=C1N(CC2CCCCN2)CCN1c1ccccc1 (configuration not stated),24.4% (inactive),
COc1cc(C(C)=O)ccc1O[C@@H]1O[C@H](CO[C@@H]2O[C@@H](C)[C@H](O)[C@@H](O)[C@H]2O)[C@@H](O)[C@H](O)[C@H]1O,-0.904% [at 25.3 µM] (inactive),
COC(=O)[C@@]1(O)C=CC[C@@H]2[C@@]3(C)C[C@@H](c4ccoc4)OC(=O)[C@H]3CC[C@]21C,0.454% [at 38.5 µM] (inactive),
COc1ccc(C(=O)O[C@H]2CC(C)=CC[C@@]3(C)[C@@H](OC(C)=O)C[C@@](O)(C(C)C)[C@H]23)cc1,17.2% [at 25.3 µM] (inactive),
CC1(C)CC(=O)N(CCCCN2CCN(c3ncccn3)CC2)C(=O)C1,15.9% (inactive),
C=C1CC[C@H]2[C@@](C)(CCC(O)[C@@]2(C)CO)[C@@H]1C/C=C(/C(=O)O)C(O)CO (some centres not stated),-4.08% [at 38.5 µM] (inactive),
COc1cc(/C=C/C(=O)OC2CC(C)=C(C(=O)O)/C2=C/CO[C@@H]2O[C@H](CO)[C@@H](O)[C@H](O)[C@H]2O)ccc1O (some centres not stated),-1.58% [at 25.3 µM] (inactive),
CC(=O)OCC1=C[C@H](O)[C@@H]2C(C(=O)O)=CO[C@@H](O[C@@H]3O[C@H](CO)[C@@H](O)[C@H](O)[C@H]3O)[C@H]12,-0.348% [at 25.3 µM] (inactive),
C=CC(C)(C)O[C@@H]1O[C@H](CO[C@@H]2OC[C@](O)(CO)[C@H]2O)[C@@H](O)[C@H](O)[C@H]1O,4.4% [at 38.5 µM] (inactive),
COC(=O)[C@@H]1C2CC3c4[nH]c5ccccc5c4CCN3CC2CC[C@@H]1O (some centres not stated),13.6% (inactive),
FC(F)(F)c1cc(C(F)(F)F)c2ccc3nc(-c4nnco4)cn3c2n1,28.2% (inactive),
COC(=O)C1=COC(OC2OC(CO)C(O)C(O)C2O)C2C1CC(OC(=O)C(O)CC(=O)O)C2C (configuration not stated),-11.5% [at 25.3 µM] (inactive),
